Nine compounds from PubChem BioAssay (Tox21) can be followed below.

The nature of test [1]: qHTS assay to identify small molecule antagonists of the estrogen receptor alpha (ER-alpha) signaling pathway using the BG1 cell line in the presence of 0.1 nM 17-beta-estradiol - cell viability counter screen (AID 1259241). Further: nearly all actives have a fitted effect of over 40% in size. An outline of the steps:
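Viability in VM7Luc4E2 cells after 22 hr compound exposure under 0.1 nM 17beta-estradiol stimulation, by CellTiter-Fluor.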
For orientation: In qHTS, concentration-response curves come from the screen itself.

The target of test [2] is Estrogen receptor (Homo sapiens) (UniProt P03372). As to the kind of experiment: qHTS assay to identify small molecule antagonists of the estrogen receptor alpha (ER-alpha) signaling pathway using the BG1 cell line in the presence of 0.1 nM 17-beta-estradiol (AID 1259244). Further: nearly all actives have a fitted effect of over 50% in size. Summed up:
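VM7Luc4E2; 4xERE-luciferase; 0.1 nM E2 final; 22 h co-incubation, 37C; ONE-Glo luminescence after 30 min at room temperature.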

The nature of test [3]: qHTS assay to identify small molecule HDAC inhibitors (AID 1259364).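 Further: wild-type HCT-116 cells with endogenous class I/II HDAC activity; top concentration of the series differs between compounds; nearly all actives have a fitted effect of over 45% in size.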 An outline of the steps:
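Relative class I and II HDAC activity is taken from the luminogenic signal in HCT-116 cells, with compound exposure 2 hr and reagent development 30 min at room temperature.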

A short description of test [4]: qHTS assay to identify small molecule HDAC inhibitors - cell viability counter screen (AID 1259365). Further: series mostly up to about 92 µM; nearly all actives have a fitted effect of over 50% in size. Summed up:
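Cytotoxicity was gauged in wild-type HCT-116 cells after a brief 2hr treatment with DMSO-dissolved compounds at 37C and 5% CO2, using CellTiter-Glo luminescence developed for 30min at room temperature.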

Test [5] is described as follows: qHTS assay to identify small molecule agonists of the sonic hedgehog signaling (Shh) pathway - cell viability counter screen (AID 1259366). Further: nearly all actives have a fitted effect of over 50% in size. Summed up: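 Stable Gli1-Luc NIH/3T3 clone, 2,000 cells/well. Compound exposure 24hr at 37C. Read-out: CellTiter-Fluor fluorescence.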
Test [6] is described as follows: qHTS assay to identify small molecule antagonists of the sonic hedgehog signaling (Shh) pathway - cell viability counter screen (AID 1259367). Further: nearly all actives have a fitted effect of over 55% in size. An outline of the steps:
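Using CellTiter-Fluor, viability of Gli1-Luc reporter 3T3 cells is read by fluorescence in the wells used for the Shh luciferase assay. Treatment lasts 23 hr with conditioned medium, then reagent 1 hr at 37C.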

Test [7] is described as follows: qHTS assay to identify small molecule agonists of the sonic hedgehog signaling (Shh) pathway (AID 1259368; calls by dose curve;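 further: NIH/3T3-derived 3T3Gli1-Luc cells carrying a stable Gli1-driven firefly luciferase reporter; series mostly up to about 92 µM; nearly all actives have a fitted effect of over 15% in size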). An outline of the steps: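 Mouse fibroblast (NIH/3T3) reporter cells with stably integrated Gli1-Luc were treated 24 hr with compound; firefly luciferase luminescence served as the read-out.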
Test [8] can be described thus: qHTS assay to identify small molecule antagonists of the sonic hedgehog signaling (Shh) pathway (AID 1259369; calls by dose curve; further: nearly all actives have a fitted effect of over 45% in size; further: potency means the concentration at half of the fitted maximal effect). Summed up: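 Conditioned medium drives Shh signalling in 3T3Gli1-Luc cells; compounds in DMSO co-applied, 24hr at 37 C, then luciferase luminescence.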
The target of test [9] is Estrogen receptor beta (Homo sapiens) (UniProt Q92731). As to the kind of experiment: qHTS assay to identify small molecule antagonists of the estrogen receptor beta (ER-beta) signaling pathway (AID 1259378; active means well fitted inhibition curve with a large enough effect in the signal ratio in the repeat runs, not every such curve was filed as active; the % refers to the signal ratio). An outline of the steps: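 Antagonist mode: compounds added to beta-lactamase reporter HEK293T ER-beta-UAS cells stimulated with E2 (1nM final), 16 hr at 37C. LiveBLAzer B/G FRET substrate, 2 hours room temperature, fluorescence read-out.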

A short description of test [10]: qHTS assay to identify small molecule agonists of the androgen receptor (AR) signaling pathway in the presence of an antagonist - cell viability counter screen (AID 1259379). Further: nearly all actives have a fitted effect of over 25% in size. Further: potency means the concentration at half of the fitted maximal effect.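 On activity change, negative = cytotoxicity: MDA-kb2 human breast cancer cells carrying an MMTV luciferase reporter; series mostly up to about 92 µM.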 An outline of the steps: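 A CellTiter-Fluor read-out measured viability of MDA-kb2 reporter cells (MMTV promoter with AR and GR response elements). Treatment: nilutamide 3.0uM final with compounds at 15 concentrations, 16 hr, 37C, 0% CO2.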

Test [11] can be described thus: qHTS assay to identify small molecule agonists of the estrogen receptor beta (ER-beta) signaling pathway - cell viability counter screen (AID 1259380). Further: nearly all actives have a fitted effect of over 30% in size. Further: potency means the concentration at half of the fitted maximal effect. An outline of the steps: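 Cells used were ER-beta-UAS-bla HEK293T in medium with 2% charcoal-stripped FBS. They were treated for 16 hr at 37C. Viability came from CellTiter-Glo luminescence.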
Test [12] addresses Estrogen receptor (Homo sapiens) (UniProt P03372). In words: qHTS assay to identify small molecule agonists of the estrogen receptor alpha (ER-alpha) signaling pathway in the presence of an antagonist (AID 1259383; calls by dose curve; further: top concentration of the series differs between compounds; nearly all actives have a fitted effect of over 15% in size). An outline of the steps: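 Using VM7Luc4E2 cells seeded 24hr before treatment, antagonist ICI-182,780 (10.0nM final) was added, followed by compounds at 15 concentrations. Plates incubated 22hr; ONE-Glo luminescence quantified reporter activity.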

Test [13] in a line: qHTS assay to identify small molecule agonists or antagonists of the thyroid stimulating hormone receptor (TSHR) signaling pathway - wild type cell line counter screen (AID 1259384; calls by dose curve). An outline of the steps:
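Counter screen in untransfected Hek293: compounds (15-point titration, triplicate) plus phosphodiesterase inhibitor Ro20-1724 added after 18 h plating; 30 min RT. Intracellular cAMP via competitive d2/cryptate immunoassay, 1 h incubation.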

Test [14] has as its target Thyrotropin receptor (Homo sapiens) (UniProt P16473). As to the kind of experiment: qHTS assay to identify small molecule antagonists of the thyroid stimulating hormone receptor (TSHR) signaling pathway (AID 1259385; calls by dose curve; further: nearly all actives have a fitted effect of over 20% in size). An outline of the steps: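 Antagonist mode: compound-treated TSHR-expressing HEK293 cells were stimulated with 1.5 ng/mL TSH (final) in presence of Ro20-1724 for 30 min at RT. HTRF cAMP detection after 1 h; each compound tested at 15 concentrations, triplicate.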

For test [15], the target named is Androgen receptor (Homo sapiens) (UniProt P10275). As to the kind of experiment: qHTS assay to identify small molecule antagonists of the androgen receptor (AR) signaling pathway using the MDA cell line in the presence of 0.5 nM R1881 (AID 1259243). Further: nearly all actives have a fitted effect of over 50% in size. Summed up: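 We exposed MDA-kb2 cells to compounds under 0.5 nM R1881 stimulation for 16 hr at 37C and quantified MMTV-driven luciferase by luminescence.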

Test [16] shares this target. In words: qHTS assay to identify small molecule agonists of the androgen receptor (AR) signaling pathway in the presence of an antagonist (AID 1259381; calls by dose curve; further: nearly all actives have a fitted effect of over 15% in size). Summed up:
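Using human MDA-kb2 cells with an MMTV promoter–luciferase construct (AR and GR response elements), agonist activity is scored under 3.0uM nilutamide (final) co-treatment; 16hr incubation, 37C, luminescence readout via ONE-Glo.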

Test [17] can be described thus: qHTS assay to identify small molecule antagonists of the estrogen receptor beta (ER-beta) signaling pathway - cell viability counter screen (AID 1259382). Further: nearly all actives have a fitted effect of over 55% in size. Further: potency means the concentration at half of the fitted maximal effect. On activity change, negative = cytotoxicity: series mostly up to about 92 µM. Summed up: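 Agonist-stimulated (1nM E2) ER-beta-UAS-bla HEK293T cells are incubated with library compounds for 16 hr at 37C. Cell viability is then assessed in the reporter-assay wells by adding CellTiter-Glo and reading luminescence after 30 min.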

For test [18], the target named is Estrogen receptor beta (Homo sapiens) (UniProt Q92731). In words: qHTS assay to identify small molecule agonists of the estrogen receptor beta (ER-beta) signaling pathway (AID 1259377; active means well fitted activation curve with a large enough effect in the signal ratio in the repeat runs, not every such curve was filed as active; the % refers to the signal ratio). An outline of the steps:
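Measured by fluorescence intensity from a B/G FRET beta-lactamase substrate (2 h, room temperature) in ER-beta-UAS-bla HEK293T cells treated with DMSO-dissolved compounds for 16 hr at 37C and 5% CO2.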

A short description of test [19]: qHTS assay to identify small molecule antagonists of the androgen receptor (AR) signaling pathway using the MDA cell line in the presence of 0.5 nM R1881 - cell viability counter screen (AID 1259242). Further: nearly all actives have a fitted effect of over 45% in size. An outline of the steps:
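R1881 at 0.5 nM final stimulated MDA-kb2 cells during 16 hr compound treatment at 37C. Cytotoxicity read: CellTiter-Fluor fluorescence after 30 min.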

Test [20] is described as follows: qHTS assay to identify small molecule phospholipidosis (PLD) inducers (AID 1259344; active means well fitted curve in the direction sought with a large enough effect; an effect the other way counts as inactive or inconclusive). An outline of the steps: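 Fluorescent phospholipid staining (LipidTOX Red) measured by automated microscopy in fixed HepG2 cells after 24 h treatment; nuclei counterstained with Hoechst 33342; amiodarone as reference inducer.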

Values without a mark were called inactive. Records with an inconclusive call do not appear. The source made the active and inactive calls. Unless noted, the call rests on the fitted dose curve; in most records, active means well fitted curve in the direction sought with a large enough effect in the repeat runs; inconclusive means weak or mixed curves; inactive means no such curve, though single readings can be large; an effect the other way counts as inactive or inconclusive.
On the % scale 0 is the no-effect control and ±100 the full control effect.

Sequence of Androgen receptor (Homo sapiens) (P10275 whole entry, looked up): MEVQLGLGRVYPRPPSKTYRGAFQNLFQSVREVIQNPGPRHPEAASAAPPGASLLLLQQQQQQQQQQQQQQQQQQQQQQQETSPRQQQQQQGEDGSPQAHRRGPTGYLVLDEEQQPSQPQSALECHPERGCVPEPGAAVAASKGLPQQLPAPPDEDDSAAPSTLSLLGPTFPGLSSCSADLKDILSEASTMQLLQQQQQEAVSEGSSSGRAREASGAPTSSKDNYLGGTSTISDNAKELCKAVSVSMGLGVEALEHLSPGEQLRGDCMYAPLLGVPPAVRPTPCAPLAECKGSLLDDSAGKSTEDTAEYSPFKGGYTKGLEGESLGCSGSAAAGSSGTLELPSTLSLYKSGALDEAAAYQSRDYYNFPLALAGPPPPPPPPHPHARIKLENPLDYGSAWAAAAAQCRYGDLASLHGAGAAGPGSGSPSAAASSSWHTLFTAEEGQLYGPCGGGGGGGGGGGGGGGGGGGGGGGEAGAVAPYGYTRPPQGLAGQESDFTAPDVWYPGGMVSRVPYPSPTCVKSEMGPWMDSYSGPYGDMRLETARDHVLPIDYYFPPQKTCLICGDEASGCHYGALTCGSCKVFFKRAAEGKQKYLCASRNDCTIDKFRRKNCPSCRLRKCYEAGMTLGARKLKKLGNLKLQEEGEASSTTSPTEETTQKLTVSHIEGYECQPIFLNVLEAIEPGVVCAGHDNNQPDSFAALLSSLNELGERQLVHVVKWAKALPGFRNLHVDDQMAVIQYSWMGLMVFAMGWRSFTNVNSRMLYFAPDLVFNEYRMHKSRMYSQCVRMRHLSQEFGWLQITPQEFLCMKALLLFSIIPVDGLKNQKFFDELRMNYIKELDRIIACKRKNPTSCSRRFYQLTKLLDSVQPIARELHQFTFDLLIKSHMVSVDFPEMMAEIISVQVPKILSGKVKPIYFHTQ
Sequence of Estrogen receptor beta (Homo sapiens) (Q92731 whole entry, looked up): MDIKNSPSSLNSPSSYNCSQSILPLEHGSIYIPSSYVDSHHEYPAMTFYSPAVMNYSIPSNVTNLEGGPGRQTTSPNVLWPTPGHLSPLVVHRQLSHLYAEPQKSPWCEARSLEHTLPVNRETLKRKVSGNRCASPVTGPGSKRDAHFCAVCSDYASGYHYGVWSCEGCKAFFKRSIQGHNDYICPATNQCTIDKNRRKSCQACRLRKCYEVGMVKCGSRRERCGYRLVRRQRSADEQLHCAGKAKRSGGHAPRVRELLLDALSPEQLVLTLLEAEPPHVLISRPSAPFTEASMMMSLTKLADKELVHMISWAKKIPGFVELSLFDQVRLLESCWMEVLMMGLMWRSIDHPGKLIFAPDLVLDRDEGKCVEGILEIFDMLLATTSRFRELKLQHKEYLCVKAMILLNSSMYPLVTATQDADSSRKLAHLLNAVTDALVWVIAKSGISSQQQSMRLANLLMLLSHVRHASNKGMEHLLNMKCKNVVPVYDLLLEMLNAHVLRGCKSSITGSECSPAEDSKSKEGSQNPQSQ
Sequence of Thyrotropin receptor (Homo sapiens) (P16473 whole entry, looked up): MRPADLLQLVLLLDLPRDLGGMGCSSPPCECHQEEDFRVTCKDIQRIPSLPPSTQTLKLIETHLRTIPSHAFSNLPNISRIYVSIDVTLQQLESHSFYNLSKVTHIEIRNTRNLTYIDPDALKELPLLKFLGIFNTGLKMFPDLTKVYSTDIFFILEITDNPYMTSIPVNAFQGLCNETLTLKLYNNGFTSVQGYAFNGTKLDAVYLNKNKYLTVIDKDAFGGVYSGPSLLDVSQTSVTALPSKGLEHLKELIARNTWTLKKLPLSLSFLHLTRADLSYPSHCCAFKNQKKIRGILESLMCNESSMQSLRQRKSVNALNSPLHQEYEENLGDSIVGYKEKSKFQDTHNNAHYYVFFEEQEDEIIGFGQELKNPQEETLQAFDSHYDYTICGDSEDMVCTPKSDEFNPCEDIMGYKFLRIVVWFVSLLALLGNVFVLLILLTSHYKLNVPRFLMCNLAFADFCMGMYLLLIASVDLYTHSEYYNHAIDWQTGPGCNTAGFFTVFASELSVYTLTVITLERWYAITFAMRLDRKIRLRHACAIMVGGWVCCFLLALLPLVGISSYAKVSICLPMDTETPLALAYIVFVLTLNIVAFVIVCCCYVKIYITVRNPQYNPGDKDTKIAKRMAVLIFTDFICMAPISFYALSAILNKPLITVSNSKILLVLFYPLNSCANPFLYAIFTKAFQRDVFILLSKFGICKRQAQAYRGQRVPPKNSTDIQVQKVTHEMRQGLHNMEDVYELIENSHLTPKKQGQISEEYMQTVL
Sequence of Estrogen receptor (Homo sapiens) (P03372 whole entry, looked up): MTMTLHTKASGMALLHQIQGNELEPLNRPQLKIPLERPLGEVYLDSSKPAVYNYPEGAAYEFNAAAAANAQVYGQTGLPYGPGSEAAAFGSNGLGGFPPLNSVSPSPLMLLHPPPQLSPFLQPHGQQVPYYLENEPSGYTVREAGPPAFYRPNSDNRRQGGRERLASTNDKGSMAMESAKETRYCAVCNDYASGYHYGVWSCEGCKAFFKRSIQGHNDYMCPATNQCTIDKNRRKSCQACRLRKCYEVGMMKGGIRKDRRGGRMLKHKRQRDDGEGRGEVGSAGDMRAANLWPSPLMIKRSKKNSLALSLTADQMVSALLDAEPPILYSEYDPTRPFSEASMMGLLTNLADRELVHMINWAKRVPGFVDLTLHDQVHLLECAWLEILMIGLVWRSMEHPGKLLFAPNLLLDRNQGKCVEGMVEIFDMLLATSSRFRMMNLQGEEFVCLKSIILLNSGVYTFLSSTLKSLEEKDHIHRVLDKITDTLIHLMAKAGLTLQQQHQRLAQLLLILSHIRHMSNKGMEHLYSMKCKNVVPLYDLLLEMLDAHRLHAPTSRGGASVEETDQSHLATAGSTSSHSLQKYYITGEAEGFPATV

With `CC(C)(C)c1cc(CCC(=O)OCC(COC(=O)CCc2cc(C(C)(C)C)c(O)c(C(C)(C)C)c2)(COC(=O)CCc2cc(C(C)(C)C)c(O)c(C(C)(C)C)c2)COC(=O)CCc2cc(C(C)(C)C)c(O)c(C(C)(C)C)c2)cc(C(C)(C)C)c1O`, the Potency entry in test [1], in [2], in test [3], in test [5], in test [6] and in test [8] was “inactive” throughout. The Potency entry in [9], in test [10], in test [11], in test [12], in [13] and in test [14] was “inactive” throughout. The outcome in test [4] and in test [7] was inactive.
On to `O=C(CCN1CCN2CCCC2C1)N1c2ccccc2Sc2ccc(Cl)cc21` (configuration not stated), for which the activity change, negative = cytotoxicity in test [1] is -14.8% [at 19 µM]; in test [4], -2.44% [at 19 µM]; in test [10], -7.38% [at 19 µM]; in test [11], -14.2% [at 19 µM]; in test [17], -9.75% [at 19 µM]. In addition, the results for the activity, negative = inhibition in test [15] and in test [9] were -18% [at 19 µM] and -12.6% [at 19 µM], respectively. Further, the values for the activity change, negative = inhibition in test [2], in test [3] and in test [8] were 3.86% [at 19 µM], 3.91% [at 19 µM] and -18.5% [at 19 µM], respectively. Further, in test [7], the activity change is -0.0401% [at 18.9 µM]. For the same compound, the figures for the activation in test [16] and in [12] were -1.48% [at 19 µM] and -1.43% [at 19 µM], respectively. The cAMP activity change in test [13] is -1.23% [at 18.9 µM, active compounds read high].
Take `CCCCCCCCCCCCCCC1CO1` (configuration not stated): the Potency result in [1], in [2], in test [3], in test [5], in [6] and in test [8] was “inactive” throughout. Besides, the Potency entry in test [18], in test [9], in test [10], in test [11], in test [17] and in test [12] was “inactive” each time. For the same compound, the Potency result in test [14] was “inactive”. For the same compound, the call in test [4] and in test [7] was inactive.
Take `C=CCCCCCC`: the Potency entry in test [1], in test [2], in test [3], in test [5], in [6] and in [9] was “inactive” each time. Moreover, the Potency result in test [10], in [11], in test [17], in [12], in [13] and in test [14] was “inactive” throughout. Besides, the call in [4] and in test [7] was inactive. Besides, in test [8], the Potency was 58.9 µM (active).
`N[C@H]1C(O)O[C@H](CO)[C@H](O)[C@@H]1O` (some centres not stated): the Potency result in [19], in [15], in [2], in [3], in [5] and in [6] was “inactive” in each case. Moreover, the Potency result in test [8], in test [9], in [10], in [11], in [16] and in test [12] was “inactive” each time. The Potency result in [13] and in test [14] was “inactive” throughout. For the same compound, the call in [7] was inactive.
Turning to `COc1cc(C(C)(C)C)c(O)c(C(C)(C)C)c1`, the Potency entry in [1], in test [3], in [5], in [6], in test [8] and in test [10] was “inactive” throughout. Further, the Potency entry in test [11], in [17], in test [13] and in [14] was “inactive” throughout. In [7], the compound was called inactive.
With `Cc1ccc(O)c([C@H](CCN(C(C)C)C(C)C)c2ccccc2)c1`, the Potency result in [1], in test [20], in [3], in test [5], in test [6] and in test [18] was “inactive” throughout. Besides, the Potency entry in test [9], in [13] and in test [14] was “inactive” in each case. The compound was called inactive in test [4] and in [7]. In [11], the Potency is 26.6 µM (active).
For the compound `CCN(CC)CCOc1ccc2c(c1)C(=O)c1cc(OCCN(CC)CC)ccc1-2`, the Potency entry in [1], in [3], in test [5], in [6] and in test [8] was “inactive” in each case. For the same compound, the call in [4] and in test [7] was inactive. Moreover, the Potency in test [10] is 13.3 µM (active); in [11], 18.8 µM (active); in test [17], 18.8 µM (active).
With `C[Si](C)O[Si](C)(C)O[Si](C)(C)O[Si](C)C`, the Potency result in [1], in [2], in test [5], in test [6], in [8] and in [10] was “inactive” each time. For the same compound, the Potency result in [11], in test [12] and in test [14] was “inactive” in each case. For the same compound, the outcome in test [4] and in [7] was inactive.
